aSyn rescue – inhibitors of alpha-synuclein toxicity in yeast; Yeast expressing alpha-synuclein, growth rescue, BacTiter-Glo, 24 h; Potency, µM (highest dose often 46.1 µM), for inactives: at the top dose growth rescue (activation), hits mostly activators; 0.14% of 370,000 active; further: potency means the concentration at half of the fitted maximal effect; % of control where 0% means no effect; nearly all actives have a fitted effect of over 65% in size
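Galactose-induced alpha-syn yeast (OD600=0.02, raffinose-pregrown) + pinned cpd, 24 hr, 30 deg C; growth by BacTiter-Glo luminescence. Growth restoration scores as activation.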
TDP-43 yeast inh – TDP-43 toxicity inhibition in yeast; TDP-43 expressing yeast growth rescue, BacTiter-Glo, 24 h; Potency, µM (series often up to 46.1 µM), for inactives: at the top dose growth rescue (activation), most hits filed as activators; 1.8% of 410,000 active; further: potency means the concentration at half of the fitted maximal effect; % of control where 0% means no effect; nearly all actives have a fitted effect of over 50% in size
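Cell-based yeast growth screen: TDP-43 expression induced in galactose, inoculum OD600=0.02 after raffinose pregrowth to mid-log. Read-out BacTiter-Glo luminescence at 24 hr, 30 deg C; inhibition of toxicity seen as signal increase.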
pAkt inh – blocks phosphorylation of Akt; Neuro2A IGF-stimulated pAkt S473 HTRF, 20 min; active compounds read low; activity change, % for hits at 50 µM; 0.32% of 360,000 active; AID 651550; in the data active means activity change below about -80%; inconclusive means mostly about -51% to -80%; further: on the % scale 0 is the no-effect control and ±100 the full control effect
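Neuro2A cells (4,500/well, DMEM with 0.5% FBS) were treated with compound at a single 50 µM final concentration, stimulated with 6 nM IGF for 20 min at 37 °C, and lysed. Phospho-Akt Ser473 was read by HTRF as 665/615 ratio ×10^4.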
FUS yeast rescue – rescues growth of FUS-expressing yeast | S. cerevisiae FUS-expressing, growth rescue, OD600, 24 h | Potency, µM (highest dose often 76.6 µM), usual class: activators | 0.24% of 390,000 active | AID 1347120;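 further: potency means the concentration at half of the fitted maximal effect; plate controls were DMSO vehicle for no effect and reference control for full effect; nearly all actives have a fitted effect of over 55% in size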
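Cultures pregrown in 2.5% raffinose medium are shifted to minimal medium containing 2% galactose to express toxic FUS. Compounds are tested at several concentrations. After 24hr at 30C, growth is quantified at 600 nm absorbance.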
Abeta yeast res – restores growth of yeast expressing A-beta42 peptide | AID 1347071 | 0.063% of 410,000 active | Potency, µM (doses to about 46.1 µM), actives largely listed as activators | yeast expressing A-beta42, growth rescue, OD600, 48 h; response scale: 0% DMSO, 100% iron-clioquinol control; further: potency means the concentration at half of the fitted maximal effect; nearly all actives have a fitted effect of over 55% in size
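Yeast A-beta toxicity model in growth medium with pinned compounds, 48 h at 30 C; growth read as absorbance at 600 nm. Normalized to FeCl3/clioquinol equimolar mix (positive) and DMSO (negative).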
An asterisk follows results filed as active; i = inactive; ? = inconclusive; . = no result given; [ ] = dose if it differs, or a comment. This is a sample that favours compounds with a hit; in the whole collection about 2.3% have one here. Unless noted, the call rests on the fitted dose curve; in most records, active means well fitted curve in the direction sought with a large enough effect; inconclusive means small, poorly fitted or top-dose-only effect, or another doubt; inactive means no such curve, though single readings can be large; an effect the other way counts as inactive or inconclusive.

SMILES	aSyn rescue	TDP-43 yeast inh	pAkt inh	FUS yeast rescue	Abeta yeast res
CCc1ccccc1NC(=O)Cn1c(=O)n(Cc2ccc(OC)cc2)c(=O)c2oc3ccccc3c21	.	-6%	.	i	i
CCOC(=O)C1CCN(C(=O)c2cc3cc(Cl)ccc3[nH]2)CC1	1%	16µM*	i	i	i
COc1cccc(NC(=O)c2cnsn2)c1	.	13µM*	.	i	i
O=S(=O)(c1cccc(-c2csc(N/N=C/c3ccco3)n2)c1)N1CCOCC1	2%	16µM*	i	?	i
O=C(Nc1ccc(Br)cc1)C1CCCC1	1%	11µM*	i	i	i
COCCN1C(=O)c2ccc(C(=O)Nc3nccs3)cc2C1=O	-9%	-9%	i	i	i
O=C(Nc1ccc(Cl)cc1)P(=O)(O)c1ccccc1	0%	18µM*	i	i	i
CCOC(=O)c1cccc(NS(=O)(=O)c2ccc(-c3coc(C)n3)cc2)c1	6%	35µM*	.	i	i
O=C(CCn1c(=O)oc2ccccc21)N(Cc1ccccc1)c1ccccc1	-1%	22µM*	i	i	i
O=C(CCNc1ccc(F)c(Cl)c1)c1ccco1	-1%	-2%	i	i	i
C[C@H](c1ccccc1)N1C[C@@H](COCc2ccccc2)Oc2cc(N3CC[C@@H](O)C3)ccc2S1(=O)=O	0%	28µM*	i	i	i
Cc1ccc(NC(=O)CC(=O)Nc2ccc(C)cc2C)c(C)c1	8%	5%	i	i	i
O=S(=O)(c1ccc2c(c1)CCCC2)N1CCN(c2nc(-c3ccccc3)nc3ccccc23)CC1	1%	.	.	.	.
COc1ccc(-c2ccc(CN3C(C(C)C)C(=O)N(Cc4cn(CCC5OCCO5)nn4)CCS3(=O)=O)cc2)cc1 (centres undefined)	6%	35µM*	i	?	i
COc1ccc2c(c1)CCc1c(C(=O)Nc3ccc(F)c(Cl)c3)noc1-2	.	7%	.	i	i
CCCCOc1ccc(C(=O)NCc2cn3cccc(C)c3n2)cc1	.	21%	.	i	i
Cc1cccc(CN2C(=O)c3ccccc3S(=O)(=O)c3ccc(C(=O)N(C)Cc4ccccc4)cc32)c1	.	14%	.	?	i
Cc1sc2nc(CSc3ccccc3)nc(N3CCC(C(N)=O)CC3)c2c1C	-2%	9%	i	?	i
O=C(Nc1ccc(Br)cc1)C1CC(c2c(F)cccc2Cl)=NO1 (centres undefined)	7%	11µM*	i	i	i
COc1ccc(-n2nc(C(=O)NCC(=O)NCC3COc4ccccc4O3)c3ccccc3c2=O)c(OC)c1 (centres undefined)	5%	-8%	i	i	i
CCOC(=O)c1c(S(=O)(=O)N2CCC(C(=O)N3CCN(c4cccc(C)c4C)CC3)CC2)c(C)n(C)c1C	.	17%	.	?	i
CCCc1cc(-c2n[nH]c(=S)n2CC)cs1	-9%	35µM*	i	i	i
O=C(CSc1ccccc1Cl)c1ccco1	0%	16µM*	i	i	i
COc1cc2c(cc1OC)C(C)N(C(=O)c1cccc([N+](=O)[O-])c1)CC2 (centres undefined)	22µM*	13µM*	i	i	i
Cc1ccc(CONS(=O)(=O)c2cc(C)ccc2C)cc1	-57%	32µM*	i	i	i
SMILES	aSyn rescue	TDP-43 yeast inh	pAkt inh	FUS yeast rescue	Abeta yeast res
CCCCOc1ccc(NC(=O)Nc2nnc(C)s2)cc1	1.3µM*	7%	i	i	i
O=C(CSc1nnc(-c2ccc3c(c2)OCO3)o1)Oc1ccccc1	.	-49%	.	i	i
COc1ccc(S(=O)(=O)N(CCc2ccccc2)CC(=O)NCc2ccccc2)cc1OC	.	1%	.	i	i
O=C(CSc1cccc[n+]1[O-])C12CC3CC(CC(C3)C1)C2	7%	14µM*	i	i	?
O=C(CSc1nc(Nc2ccccc2)c2ccccc2n1)c1ccc(Cl)cc1	.	19%	.	i	i
CC(C)(C)C(=O)Nc1ccc(C(=O)N/N=C/c2ccccc2OC(=O)c2ccc(Cl)cc2)cc1	2%	-17%	i	22µM*	i
COc1ccc(C(=O)N=c2nc(-c3ccccc3)n(-c3ccccc3)s2)cc1	20%	.	.	.	.
O=C1OC(NC(=O)c2ccccc2)C(n2cc(CO)nn2)=C1Cl (centres undefined)	-5%	-3%	-114%*	i	i
CC(=O)Nc1ccc(Nc2nc3ccccc3nc2NS(=O)(=O)c2ccccc2)cc1	-12%	20µM*	i	?	i
CSc1nc2ccccc2n1CC(=O)Nc1cc(C(F)(F)F)ccc1N1CCOCC1	2%	3%	-120%*	i	i
CNC(=O)C1CCC(Cn2c(=O)c3sccc3n(CC(=O)Nc3ccc(C)c(F)c3)c2=O)CC1 (centres undefined)	.	18%	.	i	i
COc1ccccc1NC(=O)COC(=O)/C=C/c1cccs1	6%	14µM*	i	.	i
CC(C)Oc1ccc(-c2nc3c(C#N)c[nH]n3c2NC2CCCCC2)cc1	.	22%[9.22 µM]	.	i	i
Cc1nc2c(Br)c(C)nn2c2c1CCC2	0%	11µM*	i	i	i
CCN(CC)c1ccc(-c2nn3c(-c4cccnc4)nnc3s2)cc1	2%	?	i	i	i
Cc1ccc(OCCSc2nnc(-c3cccs3)n2C)cc1	6%	13µM*	i	i	i
CCOC(=O)N1CCC(NC(=O)c2cnn(-c3ccc(C)cc3)c2C2CCN(C(=O)OC(C)(C)C)CC2)CC1	.	5%	.	i	i
O=C(Cn1c(=O)n(-c2ccc(F)cc2)c(=O)c2sc3ccccc3c21)NC1CCCCC1	.	8%	.	i	i
COc1ccc(C(=O)Sc2ccc(Cl)cc2)cc1OC	-7%	4%	-127%*	i	i
O=c1c2ccccc2nnn1COc1cccc2ccccc12	?	13µM*	i	i	i
CCOc1ccc(N2C(=O)CC(N3CCN(c4ccccc4OC)CC3)C2=O)cc1 (centres undefined)	19%	?	i	i	i
FC(F)(F)c1cccc(-c2cc3nc(NCCOc4ccccc4)ccn3n2)c1	3%	17%	i	?	i
CCCOc1ccc(C(=O)NNC(=S)NC(=O)c2ccco2)cc1	-28%	6.3µM*	i	i	i
CC(C)(C)c1ccc(C(=O)NC(=S)NNC(=O)COc2ccccc2)cc1	?	13µM*	i	i	i
Brc1ccc(OCc2nc(-c3ccccn3)n[nH]2)cc1	?	16µM*	i	i	i
COc1ccc(N2CCN(C(=O)c3cc4ccc5cccnc5c4[nH]3)CC2)cc1	.	?	.	i	i
Cn1cnc2c(=O)oc3ccc(S(=O)(=O)N4CCN(c5cccc(Cl)c5)CC4)cc3c21	.	7%	.	i	i

Screening results deposited in PubChem by National Center for Advancing Translational Sciences (NCATS).
